# Measured values published in the supplement of paper PMC8728848.
# Only a selection was taken, and the strongest signals are over-represented in it overall.
# Columns and labels:
# Experiment in all cases: glycan array binding signal (z-score within array); higher = stronger binding
# Details in all cases: glycan notation: IUPAC condensed, linker removed
# [1] = biological target: Fuc(a1-2)Gal(b1-4)GlcNAc(b1-2)[Fuc(a1-2)Gal(b1-4)GlcNAc(b1-4)]Man(a1-3)[Fuc(a1-2)Gal(b1-4)GlcNAc(b1-2)Man(a1-6)]Man(b1-4)GlcNAc(b1-4)GlcNAc
# Outline: (§1)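 The binding signal is a Z-score computed within each array. Data were drawn from 3228 arrays in the Consortium for Functional Glycomics database, restricted to those with a known protein sequence. Scores were averaged over arrays of the same protein sequence at different concentrations or buffers, and over linkers, and negative values can be taken as non-binding.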
# [2] = biological target: Fuc(a1-2)Gal(b1-4)GlcNAc(b1-6)GalNAc
# Outline: as §1
# [3] = biological target: Fuc(a1-2)Gal(b1-4)[Fuc(a1-3)]GlcNAc(b1-2)[Fuc(a1-2)Gal(b1-4)[Fuc(a1-3)]GlcNAc(b1-4)]Man(a1-3)[Fuc(a1-2)Gal(b1-4)[Fuc(a1-3)]GlcNAc(b1-2)Man(a1-6)]Man(b1-4)GlcNAc(b1-4)GlcNAc
# Outline: as §1
# [4] = biological target: Fuc(a1-2)Gal(b1-4)[Fuc(a1-3)]GlcNAc(b1-3)Gal(b1-4)[Fuc(a1-3)]GlcNAc(b1-3)Gal(b1-4)[Fuc(a1-3)]GlcNAc
# Outline: as §1
# [5] = biological target: Fuc(a1-2)Gal6S(b1-3)GlcNAc
# Outline: as §1
# [6] = biological target: Fuc(a1-2)Gal6S(b1-4)Glc
# Outline: as §1
# [7] = biological target: Fuc(a1-2)[Gal(a1-4)]Gal(b1-4)GlcNAc
# Outline: as §1
# [8] = biological target: Fuc(a1-3)[Gal(b1-4)]GlcNAc
# Outline: as §1
# [9] = biological target: Fuc(a1-3)[Gal(b1-4)]GlcNAc(b1-2)Man
# Outline: as §1
# [10] = biological target: Gal(a1-3)Gal(b1-3)GlcNAc(b1-2)Man(a1-3)[Gal(a1-3)Gal(b1-3)GlcNAc(b1-2)Man(a1-6)]Man(b1-4)GlcNAc(b1-4)GlcNAc
# Outline: as §1
# [11] = biological target: Gal(a1-3)Gal(b1-4)GlcNAc
# Outline: as §1
# [12] = biological target: Gal(a1-3)Gal(b1-4)GlcNAc(b1-2)Man(a1-3)[Gal(a1-3)Gal(b1-4)GlcNAc(b1-2)Man(a1-6)]Man(b1-4)GlcNAc(b1-4)GlcNAc
# Outline: as §1
# [13] = biological target: Gal(a1-3)Gal(b1-4)[Fuc(a1-3)]GlcNAc
# Outline: as §1
# [14] = biological target: Gal(a1-3)[Gal(a1-4)]Gal(b1-4)GlcNAc
# Outline: as §1
# [15] = biological target: Gal(a1-4)Gal(b1-3)GlcNAc(b1-2)Man(a1-3)[Gal(a1-4)Gal(b1-3)GlcNAc(b1-2)Man(a1-6)]Man(b1-4)GlcNAc(b1-4)GlcNAc
# Outline: as §1
# [16] = biological target: Gal(a1-4)Gal(b1-4)GlcNAc
# Outline: as §1
# [17] = biological target: Gal(a1-4)Gal(b1-4)GlcNAc(b1-2)Man(a1-3)[Gal(a1-4)Gal(b1-4)GlcNAc(b1-2)Man(a1-6)]Man(b1-4)GlcNAc(b1-4)GlcNAc
# Outline: as §1
# [18] = biological target: Gal(a1-4)Gal(b1-4)GlcNAc(b1-3)Gal(b1-4)Glc
# Outline: as §1
# [19] = biological target: Gal(a1-4)GlcNAc
# Outline: as §1
# [20] = biological target: Gal(b1-3)Gal(b1-4)GlcNAc(b1-2)Man(a1-3)[Gal(b1-3)Gal(b1-4)GlcNAc(b1-2)Man(a1-6)]Man(b1-4)GlcNAc(b1-4)GlcNAc
# Outline: as §1
# [21] = biological target: Gal(b1-3)GalNAc(b1-3)Gal(a1-4)Gal(b1-4)Glc
# Outline: as §1
# [22] = biological target: Gal(b1-3)GlcNAc(b1-3)Gal(b1-4)Glc
# Outline: as §1
# [23] = biological target: Gal(b1-4)GlcNAc(b1-2)Man(a1-6)[Man(a1-3)]Man(b1-4)GlcNAc(b1-4)GlcNAc
# Outline: as §1
# [24] = biological target: Gal3S(b1-3)GlcNAc
# Outline: as §1
# [25] = biological target: Gal3S(b1-3)[Fuc(a1-4)]GlcNAc
# Outline: as §1
# [26] = biological target: GalNAc(b1-3)Gal(a1-4)Gal(b1-4)GlcNAc(b1-3)Gal(b1-4)Glc
# Outline: as §1
# [27] = biological target: GalNAc(b1-4)GlcNAc
# Outline: as §1
# [28] = biological target: GlcNAc(a1-4)Gal(b1-4)GlcNAc(b1-3)Gal(b1-4)Glc
# Outline: as §1
# [29] = biological target: GlcNAc(a1-4)Gal(b1-4)GlcNAc(b1-3)Gal(b1-4)[Fuc(a1-3)]GlcNAc(b1-3)Gal(b1-4)[Fuc(a1-3)]GlcNAc
# Outline: as §1
# [30] = biological target: GlcNAc(b1-2)Man(a1-3)[GlcNAc(b1-2)Man(a1-6)]Man(b1-4)GlcNAc(b1-4)[Fuc(a1-6)]GlcNAc
# Outline: as §1
# [31] = biological target: GlcNAc(b1-2)[GlcNAc(b1-6)]Man(a1-6)[GlcNAc(b1-2)Man(a1-3)]Man(b1-4)GlcNAc(b1-4)[Fuc(a1-6)]GlcNAc
# Outline: as §1
# [32] = biological target: GlcNAc(b1-3)Gal(b1-4)GlcNAc(b1-3)GalNAc
# Outline: as §1
# [33] = biological target: GlcNAc(b1-3)[GlcNAc(b1-4)][GlcNAc(b1-6)]GlcNAc
# Outline: as §1
# [34] = biological target: Man(a1-2)Man(a1-3)Man
# Outline: as §1
# [35] = biological target: Neu5Ac(a2-3)Gal(b1-4)GlcNAc(b1-2)Man(a1-3)[GlcNAc(b1-4)][Neu5Ac(a2-3)Gal(b1-4)GlcNAc(b1-2)Man(a1-6)]Man(b1-4)GlcNAc(b1-4)GlcNAc
# Outline: as §1
# [36] = biological target: Neu5Ac(a2-3)Gal(b1-4)GlcNAc(b1-3)Gal(b1-4)[Fuc(a1-3)]GlcNAc
# Outline: as §1
# [37] = biological target: Neu5Ac(a2-3)[GalNAc(b1-4)]Gal(b1-4)Glc
# Outline: as §1
# [38] = biological target: Neu5Ac(a2-6)Gal(b1-4)GlcNAc6S
# Outline: as §1
# [39] = biological target: Neu5Gc(a2-8)Neu5Ac(a2-3)Gal(b1-4)GlcNAc
# Outline: as §1
binder,measurement,setting,value
"PA-IL (Pseudomonas aeruginosa), Q05097 (protein) MAWKGEVLANNEAGQVTSIIYNPGDVITIVAAGWASYGPTQKWGPQGDREHPDQGLICHDAFCGALVMKIGNSGTIPVNTGLFRWVAPNNVQGAITLIYNDVPGTYGNNSGSFSVNIGKDQS",glycan array binding signal (z-score),[1],-0.197
same,glycan array binding signal (z-score),[2],-0.201
same,glycan array binding signal (z-score),[3],-0.185
same,glycan array binding signal (z-score),[4],-0.213
same,glycan array binding signal (z-score),[5],-0.225
same,glycan array binding signal (z-score),[6],-0.229
same,glycan array binding signal (z-score),[7],5.44
same,glycan array binding signal (z-score),[8],-0.224
same,glycan array binding signal (z-score),[9],-0.233
same,glycan array binding signal (z-score),[10],0.015
same,glycan array binding signal (z-score),[11],5.08
same,glycan array binding signal (z-score),[12],6.97
same,glycan array binding signal (z-score),[13],5.02
same,glycan array binding signal (z-score),[14],6.55
same,glycan array binding signal (z-score),[15],7.29
same,glycan array binding signal (z-score),[16],4.79
same,glycan array binding signal (z-score),[17],8.23
same,glycan array binding signal (z-score),[18],5.73
same,glycan array binding signal (z-score),[19],3.63
same,glycan array binding signal (z-score),[20],7.65
same,glycan array binding signal (z-score),[21],-0.228
same,glycan array binding signal (z-score),[22],-0.228
same,glycan array binding signal (z-score),[23],-0.237
same,glycan array binding signal (z-score),[24],-0.229
same,glycan array binding signal (z-score),[25],-0.225
same,glycan array binding signal (z-score),[26],-0.228
same,glycan array binding signal (z-score),[27],-0.236
same,glycan array binding signal (z-score),[28],-0.23
same,glycan array binding signal (z-score),[29],-0.203
same,glycan array binding signal (z-score),[30],-0.214
same,glycan array binding signal (z-score),[31],-0.217
same,glycan array binding signal (z-score),[32],-0.221
same,glycan array binding signal (z-score),[33],-0.228
same,glycan array binding signal (z-score),[34],-0.226
same,glycan array binding signal (z-score),[35],-0.244
same,glycan array binding signal (z-score),[36],-0.226
same,glycan array binding signal (z-score),[37],-0.226
same,glycan array binding signal (z-score),[38],-0.228
same,glycan array binding signal (z-score),[39],-0.245
